Screening data deposited in PubChem by Emory University Molecular Libraries Screening Center.
The entries come from a sample that favours hits as a whole.
14-3-3 PPI: modulators of 14-3-3 gamma protein binding, primary screen, biochemical, fluorescence polarization | inhibition, % at 40 µM | FP, 14-3-3gamma / TMR-pS259-Raf peptide binding | 14-3-3 protein gamma (Homo sapiens), P61981 | 0.19% of 160,000 active; in the data active = inhibition above about 30%;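 also: 0% = protein plus tracer without compound and 100% = blank with tracer alone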
Target sequence (P61981 whole entry, looked up): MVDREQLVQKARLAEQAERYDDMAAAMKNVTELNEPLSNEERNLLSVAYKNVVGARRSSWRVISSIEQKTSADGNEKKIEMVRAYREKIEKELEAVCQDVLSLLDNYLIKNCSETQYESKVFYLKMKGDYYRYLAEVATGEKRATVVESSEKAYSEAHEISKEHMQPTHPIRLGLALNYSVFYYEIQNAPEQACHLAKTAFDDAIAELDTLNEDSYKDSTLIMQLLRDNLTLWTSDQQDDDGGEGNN
An asterisk follows results filed as active.

SMILES | 14-3-3 PPI
CNCCc1c[nH]c2ccccc12 | 0
CN1C(=O)C(Cc2c[nH]c3ccccc23)C(=O)N(C)C1=O | 82*
COc1cc(OC)c(OC)cc1CC1C(=O)N(C)C(=O)N(C)C1=O | 66*
Cc1ccnc(NC(=O)c2c(O)c3c(n(Cc4ccco4)c2=O)CCCC3)c1 | -10
CN1C(=O)C(Cc2cccc3ccccc23)C(=O)N(C)C1=O | 6
C=CCN1C(=O)NC(=O)C(Cc2ccc(OC)c(OC)c2)C1=O (configuration not stated) | 0
CSc1cccc(NC(=O)CN2C(=O)C(C)N=C(c3ccccc3)c3ccccc32)c1 (configuration not stated) | -3
COc1ccccc1OCCNc1ccc([N+](=O)[O-])c2cccnc12 | 2
COc1ccccc1-n1c(C=Cc2ccc(N(C)C)cc2)nc2ccccc2c1=O | -13
Fc1ccccc1C1CC(c2cccnc2)Nc2ncnn21 (configuration not stated) | 7
O=[N+]([O-])c1c(NCCO)ccc2nonc12 | -18
COc1cc(CC2C(=O)N(C)C(=O)N(C)C2=O)ccc1OCc1ccccc1 | 9
CCCN(CCC)c1ccc([N+](=O)[O-])c2nonc12 | -28
Nc1ccc2nonc2c1[N+](=O)[O-] | 31*
CN(C)c1ccc(C=Cc2nc3ccccc3c(=O)n2-c2ccc(Br)cc2)cc1 | -1
